Measured values published in PubChem BioAssay (NCATS).
Inconclusive results are not listed. Unmarked numbers belong to inactive results. The source made the active and inactive calls. Calls come from the whole dose curve; as a rule, active = well fitted curve in the direction sought with a large enough effect; inconclusive = small, poorly fitted or top-dose-only effect, or another doubt; inactive = no such curve, though single readings can be large; an effect the other way counts as inactive or inconclusive.

Key:
[1] = Primary redox qHTS assay for identification of artifact compounds. (AID 1845223)
Procedure, shortened: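 Redox-cycling detection via DTT (250 uM final) oxidation coupled to Amplex Red (25 uM)/HRP (250 mU/mL) in HBSS. 15 min preincubation plus 30 min after DTT, room temperature. Ex/Em 525/598 nm; 4-parameter Hill fit against DMSO and 10 uM DA3003.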

[2] = Quantitative High-Throughput drug screen in 47 multiple myeloma cell lines against the NCATS MIPE library collection: FR4_PLB cell viability assay (AID 1918924; note: potency is the fitted concentration of half-maximal effect; nearly all actives have a fitted effect of over 35% in size)
Procedure, shortened: (§1)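 Approved and investigational drugs from MIPE 4.0 were added by pin tool to 500 cells per well. After 48 hours at 37C, ATP-based CellTiter-Glo luminescence indicated remaining viability.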

[3] = Quantitative High-Throughput drug screen in 47 multiple myeloma cell lines against the NCATS MIPE library collection: Delta47_JCRB cell viability assay (AID 1918925; note: potency is the fitted concentration of half-maximal effect; nearly all actives have a fitted effect of over 45% in size)
Procedure, shortened: (§2)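 Viability readout: CellTiter-Glo luminescence following 5 min room-temperature incubation with reagent. Prior exposure: 48 h, 37C, humidified 5% CO2, 500 cells per well.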

[4] = Quantitative High-Throughput drug screen in 47 multiple myeloma cell lines against the NCATS MIPE library collection: EJM_DSMZ cell viability assay (AID 1918926; note: potency is the fitted concentration of half-maximal effect; nearly all actives have a fitted effect of over 30% in size)
Procedure, shortened: as §2

[5] = Quantitative High-Throughput drug screen in 47 multiple myeloma cell lines against the NCATS MIPE library collection: AMO1_DSMZ cell viability assay (AID 1918927; note: potency is the fitted concentration of half-maximal effect; nearly all actives have a fitted effect of over 30% in size)
Procedure, shortened: as §2

[6] = Quantitative High-Throughput drug screen in 47 multiple myeloma cell lines against the NCATS MIPE library collection: ARP1_JJKsccF8 cell viability assay (AID 1918928; note: potency is the fitted concentration of half-maximal effect; nearly all actives have a fitted effect of over 40% in size)
Procedure, shortened: (§3)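 Viability screen: myeloma cells (500/well) incubated 48 h at 37 °C, humidified 5% CO2, with pinned library compounds; CellTiter-Glo added, luminescence read; DMSO wells set 100%, medium-only wells 0%.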

[7] = Quantitative High-Throughput drug screen in 47 multiple myeloma cell lines against the NCATS MIPE library collection: ARD_JJKsccE7 cell viability assay (AID 1918929; note: potency is the fitted concentration of half-maximal effect)
Procedure, shortened: as §2

[8] = Quantitative High-Throughput drug screen in 47 multiple myeloma cell lines against the NCATS MIPE library collection: Karpas620_DSMZ cell viability assay (AID 1918959); note: potency is the fitted concentration of half-maximal effect; nearly all actives have a fitted effect of over 30% in size
Procedure, shortened: as §1

[9] = Quantitative High-Throughput drug screen in 47 multiple myeloma cell lines against the NCATS MIPE library collection: KMM1_JCRB cell viability assay (AID 1918960); note: potency is the fitted concentration of half-maximal effect; nearly all actives have a fitted effect of over 30% in size
Procedure, shortened: as §3

[10] = Quantitative High-Throughput drug screen in 47 multiple myeloma cell lines against the NCATS MIPE library collection: Karpas417_ECACC cell viability assay (AID 1918961); details: Karpas417 myeloma viability, CellTiter-Glo ATP luminescence, 48 h; viability (% of DMSO): at 45.8 µM (top of the series); note: potency is the fitted concentration of half-maximal effect
Procedure, shortened: (§4)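 Inhibition of cell viability is measured here. Each line was plated at 500 cells per well, treated with MIPE 4.0 drugs, kept 48 hours at 37C, then assayed for ATP content by CellTiter-Glo luminescence.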

[11] = Quantitative High-Throughput drug screen in 47 multiple myeloma cell lines against the NCATS MIPE library collection: JIM1_ECACC cell viability assay (AID 1918964; note: potency is the fitted concentration of half-maximal effect)
Procedure, shortened: as §2

[12] = Quantitative High-Throughput drug screen in 47 multiple myeloma cell lines against the NCATS MIPE library collection: INA6_PLB cell viability assay (AID 1918965; note: potency is the fitted concentration of half-maximal effect; nearly all actives have a fitted effect of over 55% in size)
Procedure, shortened: as §4

[13] = Quantitative High-Throughput drug screen in 47 multiple myeloma cell lines against the NCATS MIPE library collection: JJN3_DSMZ cell viability assay (AID 1918966; note: potency is the fitted concentration of half-maximal effect; nearly all actives have a fitted effect of over 50% in size)
Procedure, shortened: as §2

[14] = Quantitative High-Throughput drug screen in 47 multiple myeloma cell lines against the NCATS MIPE library collection: H1112_PLB cell viability assay (AID 1918967)
Procedure, shortened: as §2

[15] = Quantitative High-Throughput drug screen in 47 multiple myeloma cell lines against the NCATS MIPE library collection: Karpas25_ECACC cell viability assay (AID 1918968; note: potency is the fitted concentration of half-maximal effect; nearly all actives have a fitted effect of over 35% in size)
Procedure, shortened: as §2

[16] = Quantitative High-Throughput drug screen in 47 multiple myeloma cell lines against the NCATS MIPE library collection: KMS12BM_JCRB cell viability assay (AID 1918971); note: potency is the fitted concentration of half-maximal effect; nearly all actives have a fitted effect of over 35% in size
Procedure, shortened: as §2

[17] = Quantitative High-Throughput drug screen in 47 multiple myeloma cell lines against the NCATS MIPE library collection: KMS12PE_JCRB cell viability assay (AID 1918972)
Procedure, shortened: as §4

[18] = Quantitative High-Throughput drug screen in 47 multiple myeloma cell lines against the NCATS MIPE library collection: KHM11_PLB cell viability assay (AID 1918962); note: potency is the fitted concentration of half-maximal effect; nearly all actives have a fitted effect of over 35% in size
Procedure, shortened: as §1

[19] = Quantitative High-Throughput drug screen in 47 multiple myeloma cell lines against the NCATS MIPE library collection: JIM3_ECACC cell viability assay (AID 1918963)
Procedure, shortened: as §1

[20] = Quantitative High-Throughput drug screen in 47 multiple myeloma cell lines against the NCATS MIPE library collection: KMS27_JCRB cell viability assay (AID 1918970)
Procedure, shortened: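 ATP-based viability (CellTiter-Glo luminescence) is measured in cells treated 48 h with approved and investigational drugs at 37 °C. Controls are DMSO-only wells for full viability and media-only wells for none.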

Compound | Potency [1] | Potency [2] | Potency [3] | Potency [4] | Potency [5] | Potency [6] | Potency [7] | Potency [8] | Potency [9] | Potency [10] | Potency [11] | Potency [12] | Potency [13] | Potency [14] | Potency [15] | Potency [16] | Potency [17] | Potency [18] | Potency [19] | Potency [20]
CC(C)(O)c1cc2nc(-c3cnc(N)nc3)nc(N3CCOCC3)c2s1 | inactive | 0.235 µM (active) | 0.0296 µM (active) | 0.743 µM (active) | 0.0935 µM (active) | 0.0187 µM (active) | 0.105 µM (active) | 0.166 µM (active) | 0.0332 µM (active) | 0.0148 µM (active) | 0.0105 µM (active) | 0.743 µM (active) | 0.059 µM (active) | 0.418 µM (active) | 0.0296 µM (active) | 0.0833 µM (active) | 1.48 µM (active) |  |  | 
O=C(c1ccc(Nc2nccc(-c3cc4ccccc4s3)n2)cc1)N1CCC(N2CCCC2)CC1 | inactive | 13.2 µM (active) | 2.96 µM (active) | 18.7 µM (active) | 7.43 µM (active) | 13.2 µM (active) | 9.35 µM (active) | 4.18 µM (active) | 5.9 µM (active) | 2.09 µM (active) | 4.69 µM (active) | 1.66 µM (active) | 16.6 µM (active) | 7.43 µM (active) | 4.18 µM (active) | 13.2 µM (active) | 1.87 µM (active) | 3.72 µM (active) | 3.72 µM (active) | 4.18 µM (active)
CCCCOc1c(C(=O)c2c(F)cc(C)cc2F)cnc2n[nH]cc12 | inactive | 4.18 µM (active) | 2.64 µM (active) | 2.64 µM (active) | 1.66 µM (active) | 4.18 µM (active) | 2.96 µM (active) | 7.43 µM (active) | 2.35 µM (active) | 2.35 µM (active) | 2.96 µM (active) | 4.18 µM (active) | 2.35 µM (active) | 4.69 µM (active) |  | 5.26 µM (active) |  | 3.72 µM (active) | 8.33 µM (active) | 3.72 µM (active)
COc1ccc(-c2cc3c(C)nc(N)nc3n(C3CCC(OCCO)CC3)c2=O)cn1 (configuration not stated) | inactive | 0.0332 µM (active) | 0.0118 µM (active) | 0.132 µM (active) | 0.0418 µM (active) | 0.0209 µM (active) | 0.187 µM (active) | 0.132 µM (active) | 0.0235 µM (active) |  | 0.0074 µM (active) | 0.148 µM (active) | 0.0833 µM (active) | 0.662 µM (active) | 0.0264 µM (active) | 0.059 µM (active) | 0.372 µM (active) | 0.0296 µM (active) | 0.0662 µM (active) | 0.0264 µM (active)
Cc1cnc(Nc2ccc(F)cc2Cl)nc1-c1c[nH]c(C(=O)N[C@H](CO)c2cccc(Cl)c2)c1 | inactive | 29.6 µM (active) | 7.43 µM (active) | 23.5 µM (active) | 4.18 µM (active) | 23.5 µM (active) | 14.8 µM (active) | 1.05 µM (active) | 7.43 µM (active) |  | 7.43 µM (active) | 9.35 µM (active) |  | 16.6 µM (active) | 14.8 µM (active) | 23.5 µM (active) | 10.5 µM (active) | 0.526 µM (active) | 16.6 µM (active) | 6.62 µM (active)
Nc1ncnc2c1c(-c1cccc(OCc3ccccc3)c1)cn2C1CC(CN2CCCC2)C1 (configuration not stated) | inactive | 26.4 µM (active) | 0.059 µM (active) | 23.5 µM (active) | 16.6 µM (active) | 16.6 µM (active) | 1.18 µM (active) | 5.9 µM (active) | 4.18 µM (active) |  | 0.296 µM (active) | 6.62 µM (active) | 5.9 µM (active) | 16.6 µM (active) |  | 23.5 µM (active) | 9.35 µM (active) | 5.26 µM (active) | 0.0833 µM (active) | 18.7 µM (active)
Cc1[nH]nc2ccc(-c3cncc(OC[C@@H](N)Cc4ccccc4)c3)cc12 | inactive | 4.18 µM (active) | 0.526 µM (active) | 1.87 µM (active) | 0.935 µM (active) | 4.69 µM (active) | 2.09 µM (active) | 2.09 µM (active) | 1.32 µM (active) |  | 1.87 µM (active) | 0.935 µM (active) | 1.18 µM (active) | 1.87 µM (active) | 2.96 µM (active) | 4.18 µM (active) | 0.833 µM (active) | 0.235 µM (active) | 2.09 µM (active) | 2.09 µM (active)
Nc1cc(C(F)(F)F)c(-c2cc(N3CCOCC3)nc(N3CCOCC3)n2)cn1 | inactive | 0.148 µM (active) | 0.296 µM (active) | 5.9 µM (active) | 0.105 µM (active) | 0.209 µM (active) | 0.187 µM (active) | 0.235 µM (active) | 0.372 µM (active) |  | 0.0469 µM (active) | 1.32 µM (active) |  | 0.743 µM (active) | 0.743 µM (active) | 1.05 µM (active) | 0.418 µM (active) | 1.05 µM (active) | 0.743 µM (active) | 0.209 µM (active)
